The target in assay [1] is Tyrosine-protein kinase SYK (Homo sapiens) (UniProt P43405). The note with it: at 10 µM.
For assay [2], the target named is T1, Mitogen-activated protein kinase kinase kinase 7 (Homo sapiens) (UniProt O43318).
T1 sequence (whole entry): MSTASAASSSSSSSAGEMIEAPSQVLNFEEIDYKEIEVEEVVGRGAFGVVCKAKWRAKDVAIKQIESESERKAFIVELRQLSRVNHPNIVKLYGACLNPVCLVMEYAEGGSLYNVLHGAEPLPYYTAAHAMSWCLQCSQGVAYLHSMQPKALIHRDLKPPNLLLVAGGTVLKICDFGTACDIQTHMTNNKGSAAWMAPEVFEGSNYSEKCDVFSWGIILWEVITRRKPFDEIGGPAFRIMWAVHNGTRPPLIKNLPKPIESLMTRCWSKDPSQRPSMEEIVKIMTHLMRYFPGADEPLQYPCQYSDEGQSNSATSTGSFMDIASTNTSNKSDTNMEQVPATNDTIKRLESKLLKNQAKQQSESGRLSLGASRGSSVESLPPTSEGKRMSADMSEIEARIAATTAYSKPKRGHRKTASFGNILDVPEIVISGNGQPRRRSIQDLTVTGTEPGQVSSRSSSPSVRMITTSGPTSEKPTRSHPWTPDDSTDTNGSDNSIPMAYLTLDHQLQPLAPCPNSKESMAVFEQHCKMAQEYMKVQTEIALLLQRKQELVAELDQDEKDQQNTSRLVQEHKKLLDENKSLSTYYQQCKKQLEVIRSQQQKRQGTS
Particulars: at 1 µM.

Assay [3] has as its target T1, Mitogen-activated protein kinase kinase kinase 7 (Homo sapiens). The note with it: at 10 µM.
The target in assay [4] is T2, Serine/threonine-protein kinase TAO1 (Homo sapiens) (UniProt Q7L7X3).
T2 sequence (whole entry): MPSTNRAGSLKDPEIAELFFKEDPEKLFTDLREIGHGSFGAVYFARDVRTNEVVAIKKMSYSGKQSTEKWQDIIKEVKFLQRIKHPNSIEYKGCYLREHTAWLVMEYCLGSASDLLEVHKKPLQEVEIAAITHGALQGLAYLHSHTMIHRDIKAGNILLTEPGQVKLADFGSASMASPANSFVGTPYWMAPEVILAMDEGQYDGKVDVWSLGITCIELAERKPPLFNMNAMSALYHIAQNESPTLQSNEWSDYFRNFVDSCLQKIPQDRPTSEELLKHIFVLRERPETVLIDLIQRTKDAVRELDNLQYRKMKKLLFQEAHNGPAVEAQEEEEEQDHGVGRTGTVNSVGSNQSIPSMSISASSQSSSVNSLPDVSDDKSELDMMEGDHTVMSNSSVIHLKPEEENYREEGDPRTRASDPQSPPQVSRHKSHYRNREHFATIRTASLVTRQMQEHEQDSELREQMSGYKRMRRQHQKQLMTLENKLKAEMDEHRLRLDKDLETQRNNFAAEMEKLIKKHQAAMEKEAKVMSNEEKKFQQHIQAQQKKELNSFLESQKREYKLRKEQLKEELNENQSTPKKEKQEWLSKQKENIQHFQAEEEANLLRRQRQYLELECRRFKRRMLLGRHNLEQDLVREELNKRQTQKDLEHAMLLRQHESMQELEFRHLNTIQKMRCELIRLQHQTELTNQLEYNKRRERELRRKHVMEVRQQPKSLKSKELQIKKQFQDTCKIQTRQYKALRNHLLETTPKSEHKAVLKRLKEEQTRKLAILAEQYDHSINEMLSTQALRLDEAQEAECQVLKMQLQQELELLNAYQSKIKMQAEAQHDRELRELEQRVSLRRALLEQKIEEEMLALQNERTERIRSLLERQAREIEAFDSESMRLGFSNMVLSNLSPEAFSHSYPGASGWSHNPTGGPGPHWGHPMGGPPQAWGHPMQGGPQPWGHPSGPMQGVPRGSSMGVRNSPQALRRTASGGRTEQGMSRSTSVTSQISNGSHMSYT
Particulars: at 1 µM.

The target in assay [5] is T2, Serine/threonine-protein kinase TAO1 (Homo sapiens). Particulars: at 10 µM.
In assay [6] the target is T3, Serine/threonine-protein kinase TAO2 (Homo sapiens) (UniProt Q9UL54).
T3 sequence (whole entry): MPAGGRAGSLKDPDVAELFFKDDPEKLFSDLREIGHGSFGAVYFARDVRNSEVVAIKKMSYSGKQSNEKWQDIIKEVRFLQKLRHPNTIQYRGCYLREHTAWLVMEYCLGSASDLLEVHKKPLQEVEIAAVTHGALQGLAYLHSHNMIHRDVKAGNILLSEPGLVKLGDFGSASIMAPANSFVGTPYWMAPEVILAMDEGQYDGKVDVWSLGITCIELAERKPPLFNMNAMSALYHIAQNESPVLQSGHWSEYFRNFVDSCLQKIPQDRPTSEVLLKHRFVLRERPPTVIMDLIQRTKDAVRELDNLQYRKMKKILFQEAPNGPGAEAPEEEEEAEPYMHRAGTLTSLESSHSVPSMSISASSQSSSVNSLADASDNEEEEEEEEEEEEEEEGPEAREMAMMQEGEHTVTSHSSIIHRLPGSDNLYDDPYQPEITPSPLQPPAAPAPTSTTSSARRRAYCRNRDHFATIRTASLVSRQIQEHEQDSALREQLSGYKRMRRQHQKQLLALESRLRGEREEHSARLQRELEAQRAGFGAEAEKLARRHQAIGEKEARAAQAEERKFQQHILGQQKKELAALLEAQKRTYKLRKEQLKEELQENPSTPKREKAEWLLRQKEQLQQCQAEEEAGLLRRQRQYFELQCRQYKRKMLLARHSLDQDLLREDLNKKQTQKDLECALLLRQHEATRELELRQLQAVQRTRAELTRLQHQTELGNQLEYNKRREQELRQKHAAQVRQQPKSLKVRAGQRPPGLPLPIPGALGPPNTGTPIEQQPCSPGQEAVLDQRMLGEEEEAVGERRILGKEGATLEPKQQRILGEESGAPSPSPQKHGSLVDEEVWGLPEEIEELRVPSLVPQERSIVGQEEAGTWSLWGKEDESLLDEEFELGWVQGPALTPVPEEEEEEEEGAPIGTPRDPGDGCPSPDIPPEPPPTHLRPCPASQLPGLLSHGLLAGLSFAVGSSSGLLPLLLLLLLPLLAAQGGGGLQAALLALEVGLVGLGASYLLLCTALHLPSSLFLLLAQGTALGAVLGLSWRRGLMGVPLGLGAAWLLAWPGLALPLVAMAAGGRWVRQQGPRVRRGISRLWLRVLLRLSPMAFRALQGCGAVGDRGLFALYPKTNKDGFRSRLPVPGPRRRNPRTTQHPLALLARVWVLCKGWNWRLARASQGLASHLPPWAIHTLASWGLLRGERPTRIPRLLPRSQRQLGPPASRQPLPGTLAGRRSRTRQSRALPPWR
The note with it: at 1 µM.

Assay [7] concerns the target T3, Serine/threonine-protein kinase TAO2 (Homo sapiens). The note with it: at 10 µM.
Assay [8] addresses T4, Serine/threonine-protein kinase TAO3 (Homo sapiens) (UniProt Q9H2K8).
T4 sequence (whole entry): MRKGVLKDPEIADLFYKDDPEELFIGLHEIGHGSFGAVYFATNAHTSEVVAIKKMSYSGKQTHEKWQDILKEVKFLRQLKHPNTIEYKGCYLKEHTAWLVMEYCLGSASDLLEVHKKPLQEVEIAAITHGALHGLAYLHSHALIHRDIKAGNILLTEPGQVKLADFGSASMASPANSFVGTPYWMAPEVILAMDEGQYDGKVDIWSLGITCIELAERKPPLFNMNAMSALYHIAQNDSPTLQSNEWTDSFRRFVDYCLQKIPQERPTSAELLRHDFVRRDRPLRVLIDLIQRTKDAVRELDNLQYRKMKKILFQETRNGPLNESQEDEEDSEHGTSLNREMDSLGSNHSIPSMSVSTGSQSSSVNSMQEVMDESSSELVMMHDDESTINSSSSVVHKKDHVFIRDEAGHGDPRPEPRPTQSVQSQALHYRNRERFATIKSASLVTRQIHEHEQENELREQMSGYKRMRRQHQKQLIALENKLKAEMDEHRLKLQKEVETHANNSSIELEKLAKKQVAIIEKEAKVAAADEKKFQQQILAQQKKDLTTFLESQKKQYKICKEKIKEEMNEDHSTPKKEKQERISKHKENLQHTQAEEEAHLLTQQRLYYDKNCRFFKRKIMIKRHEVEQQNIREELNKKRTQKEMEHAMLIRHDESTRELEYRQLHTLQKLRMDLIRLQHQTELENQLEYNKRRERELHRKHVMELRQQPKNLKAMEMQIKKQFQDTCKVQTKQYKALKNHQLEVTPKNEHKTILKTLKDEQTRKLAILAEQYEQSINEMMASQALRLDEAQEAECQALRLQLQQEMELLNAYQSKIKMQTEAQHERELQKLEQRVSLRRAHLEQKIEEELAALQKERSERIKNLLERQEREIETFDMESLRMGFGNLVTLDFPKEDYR
The note with it: at 1 µM.

Assay [9] deals with T4, Serine/threonine-protein kinase TAO3 (Homo sapiens). Particulars: at 10 µM.
In assay [10] the target is T5, Serine/threonine-protein kinase TBK1 (Homo sapiens) (UniProt Q9UHD2).
T5 sequence (whole entry): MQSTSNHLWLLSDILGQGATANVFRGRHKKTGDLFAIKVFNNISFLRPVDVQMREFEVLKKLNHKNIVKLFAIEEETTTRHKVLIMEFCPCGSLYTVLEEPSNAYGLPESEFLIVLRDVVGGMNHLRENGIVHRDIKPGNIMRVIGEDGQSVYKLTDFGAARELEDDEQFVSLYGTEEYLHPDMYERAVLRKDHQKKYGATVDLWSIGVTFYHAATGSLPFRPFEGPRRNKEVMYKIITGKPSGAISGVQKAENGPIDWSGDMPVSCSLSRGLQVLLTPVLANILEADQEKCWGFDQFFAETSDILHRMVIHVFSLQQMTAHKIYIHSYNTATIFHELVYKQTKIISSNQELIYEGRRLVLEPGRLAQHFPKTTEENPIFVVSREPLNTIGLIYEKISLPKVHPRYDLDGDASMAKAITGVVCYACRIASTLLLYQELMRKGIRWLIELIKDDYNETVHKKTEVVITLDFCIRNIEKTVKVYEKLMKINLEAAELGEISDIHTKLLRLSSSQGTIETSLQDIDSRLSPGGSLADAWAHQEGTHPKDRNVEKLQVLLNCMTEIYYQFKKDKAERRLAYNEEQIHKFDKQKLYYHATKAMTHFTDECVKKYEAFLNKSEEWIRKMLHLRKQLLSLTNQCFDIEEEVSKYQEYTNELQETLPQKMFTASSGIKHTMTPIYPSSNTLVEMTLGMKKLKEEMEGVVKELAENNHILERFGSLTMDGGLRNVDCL
The note with it: at 1 µM.

Take `O=C1NC(=O)c2c1c1c3ccccc3[nH]c1c1[nH]c3cc(Br)ccc3c21`: the residual activity in assay [1] came out at 79%; in assay [2], 94%; in [3], 84%; in assay [4], 92%; in assay [5] it was 92%; in assay [6], 103%. Also, the residual activity was 92% in assay [7], 93% in [8], 94% in [9] and 75% in assay [10].

Values taken from ChEMBL document CHEMBL2218924, “A broad activity screen in support of a chemogenomic map for kinase signalling research and drug discovery” (Biochem J, 2013).
